PubChem BioAssay (NCATS)
Inconclusive results are not listed. Active and inactive are the calls of the source. Calls come from the whole dose curve; as a rule, active = well fitted curve in the direction sought with a large enough effect; inconclusive = small, poorly fitted or top-dose-only effect, or another doubt; inactive = no such curve, though single readings can be large; an effect the other way counts as inactive or inconclusive.

Assays:
[1] = COV-362 Cancer Cell Toxicity qHTS against the NCATS CANVASS Library (AID 1347352); details: COV-362 viability, CellTiter-Glo luminescence, 72 h; note: potency is the fitted concentration of half-maximal effect
Procedure, shortened: (§1)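 1000 cells/well, 4 h pre-incubation 37 °C/5% CO2; 11-pnt titration; 72 h; CellTiter-Glo 15 min RT, luminescence.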

[2] = A2780 Cisplatin Sensitive Ovarian Cancer Cell Toxicity qHTS against the NCATS CANVASS Library (AID 1347353); details: A2780 ovarian cancer viability, ATPLite luminescence, 72 h; note: potency is the fitted concentration of half-maximal effect; nearly all actives have a fitted effect of over 60% in size
Procedure, shortened: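 750 cells/well, 4 h settle; 11-pt cpd titration; 72 h, 37 °C, 5% CO2; ATPLite 10 min RT; luminescence read.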

[3] = HEK-293 Cancer Cell Toxicity qHTS against the NCATS CANVASS Library (AID 1347355); details: HEK-293 viability, CellTiter-Glo luminescence, 72 h; note: potency is the fitted concentration of half-maximal effect; nearly all actives have a fitted effect of over 65% in size
Procedure, shortened: as §1

[4] = HPAF-II 24hr Apoptosis Induction qHTS against the NCATS CANVASS Library (AID 1347356); details: HPAF-II caspase-3/7 Caspase-Glo luminescence; series mostly up to 46.1 µM
Procedure, shortened: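 500 HPAF-II cells/well; compounds in 11-pnt qHTS; 24 h, 37 C/5% CO2; Caspase-Glo 3/7 added, 15 min RT dark; luminescence read. Doxorubicin control.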

[5] = HEK293 18hr Apoptosis Induction qHTS against the NCATS CANVASS Library (AID 1347357); details: HEK293 caspase-3/7 Caspase-Glo luminescence; series mostly up to 46.1 µM
Procedure, shortened: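 Caspase-3/7 luminescence (DEVD substrate, Caspase-Glo) after 18 h compound exposure of HEK293 cells, 500 cells/well; 11-point series; doxorubicin titration as control.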

[6] = HPAF-II 12hr Apoptosis Induction qHTS against the NCATS CANVASS Library (AID 1347358); details: HPAF-II caspase-3/7 Caspase-Glo luminescence; series mostly up to 46.1 µM
Procedure, shortened: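 Caspase-Glo 3/7 luminescence (DEVD substrate) reports caspase activity in HPAF-II cells after 12 h compound treatment at 37 degrees C. Compounds were tested in an 11-point series. Doxorubicin served as control.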

[7] = HEK293 24hr Apoptosis Induction qHTS against the NCATS CANVASS Library (AID 1347359); details: HEK293 caspase-3/7 activation, Caspase-Glo luminescence; series mostly up to 46.1 µM
Procedure, shortened: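 HEK293 cells, 500 per well, exposed to an 11-point compound series for 24 hours at 37 degrees C. Caspase 3/7 activity read by Caspase-Glo luminescence (DEVD substrate) after 15 min at room temperature.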

[8] = HPAF-II 18hr Apoptosis Induction qHTS against the NCATS CANVASS Library (AID 1347360); details: HPAF-II caspase-3/7 luminescence; series mostly up to 46.1 µM
Procedure, shortened: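 Caspase-Glo 3/7 luminescence (DEVD substrate) after 15 min RT; HPAF-II, 500 cells/well, 18 h compound exposure at 37 degrees C, qHTS series; doxorubicin control 0.1nM - 4uM.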

[9] = HEK293 12hr Apoptosis Induction qHTS against the NCATS CANVASS Library (AID 1347361); details: HEK293 caspase-3/7 Caspase-Glo luminescence; series mostly up to 46.1 µM
Procedure, shortened: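 500 HEK293 cells/well; cpds pin-transferred, 11-pt conc series; 12 h, 37 degrees C/5% CO2; Caspase-Glo 3/7 added, 15 min RT dark; luminescence.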

[10] = tested on: NAD(P)H diaphorase (Clostridium kluyveri); assay: Diaphorse counterscreen qHTS: Assay Interference Panel against the NCATS CANVASS Library (AID 1347362); details: Diaphorase enzyme, resazurin to resorufin fluorescence; series mostly up to 57.5 µM
Procedure, shortened: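 Clostridium kluyveri diaphorase in PBS + 0.01% Tween-20 preincubated 15 min with compounds. Resazurin and NADH then added for 5 min at room temperature in the dark; resorufin fluorescence read (ex 525, em 598).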

[11] = molecular target: Luciferin 4-monooxygenase (Photinus pyralis) (UniProt P08659); assay: Firefly luciferase counterscreen qHTS: Assay Interference Panel against the NCATS CANVASS Library (AID 1347363); details: purified firefly luciferase, luminescence inhibition, 5 min; series mostly up to 57.5 µM
Procedure, shortened: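 Purified P. pyralis luciferase (0.04 ug/mL, 4x reagent) added to Tris-acetate buffer with 0.013 mM D-luciferin, 0.013 mM ATP and 13.3 mM Mg-acetate; compounds preincubated 15 min, then luminescence read after 5 min, RT.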

[12] = KB-8-5-11 Cancer Cell Toxicity qHTS against the NCATS CANVASS Library (AID 1347364); details: KB-8-5-11 MDR cells viability, CellTiter-Glo, 72 h; note: potency is the fitted concentration of half-maximal effect; nearly all actives have a fitted effect of over 75% in size
Procedure, shortened: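 CellTiter-Glo luminescence after 72 h exposure; 500 KB-8-5-11 cells/well, DMEM/10% FBS, 37C, 5% CO2; compounds in 11-pt qHTS. Follow-up confirmation included medium with 1uM tariquidar.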

[13] = SDT Cancer Cell Toxicity qHTS against the NCATS CANVASS Library (AID 1347365); details: SDT dog glioma viability, ATP luminescence, 72 h; note: potency is the fitted concentration of half-maximal effect; nearly all actives have a fitted effect of over 60% in size
Procedure, shortened: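 Luminescent ATP read-out (CellTiterGlo) after 72 hr compound exposure of dog glioma SDT cells, 500 per well. Eleven-point titrations; bortezomib titration run alongside as control.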

[14] = qHTS for ATAD5 Agonist screened against the NCATS CANVASS Library (AID 1347367); details: HEK293T ATAD5-luciferase reporter, luminescence, 16 h; series mostly up to 46.1 µM
Procedure, shortened: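 Luminescence read-out: ATAD5-driven luciferase in stably transfected HEK 293T cells, which rises post-transcriptionally with DNA damage. Cells were exposed 16hr at 37C to test compound; a CellTiter-Fluor fluorescence read (1hr) measured viability first.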

[15] = G06 Cancer Cell Toxicity qHTS against the NCATS CANVASS Library (AID 1347368); details: G06 dog glioma cells, viability ATP luminescence, 72 h; note: potency is the fitted concentration of half-maximal effect; nearly all actives have a fitted effect of over 60% in size
Procedure, shortened: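 ATP luminescence (CellTiterGlo) readout of cytotoxicity. Canine G06 glioma cells, 500/well, 72 hr incubation at 37C with compounds; bortezomib titration served as control.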

[16] = MCF7 Cancer Cell Toxicity qHTS against the NCATS CANVASS Library (AID 1347369); details: MCF7 viability, ATP luminescence (CellTiter-Glo), 72 h; note: potency is the fitted concentration of half-maximal effect
Procedure, shortened: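 Luminescent ATP signal (CellTiterGlo) served as the cytotoxicity read-out after MCF7 breast cancer cells had been incubated 72 hr at 37C with natural products in an 11-point titration.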

[17] = J3T Cancer Cell Toxicity qHTS against the NCATS CANVASS Library (AID 1347371); details: J3T dog glioma viability, ATP luminescence, 72 h; note: potency is the fitted concentration of half-maximal effect
Procedure, shortened: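 Dog glioma J3T, 500 cells/well; cpd 11-pt qHTS; 72 hr, 37C/5% CO2; CellTiterGlo ATP luminescence readout.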

[18] = molecular target: Nuclear receptor subfamily 1 group I member 3 (Homo sapiens) (UniProt Q14994); assay: qHTS for Constitutive Androstane Receptor (CAR) Antagonist screened against the NCATS CANVASS Library (AID 1347372); details: HepG2-hCAR-CYP2B6 luciferase, CITCO-stimulated antagonist mode; series mostly up to 46.1 µM;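 note: cells stimulated with 50 nM CITCO agonist so inhibition reflects antagonism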
Procedure, shortened: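 Luminescence readout (ONE-Glo, 30 min RT) of CYP2B6-2.2kb reporter in HepG2-hCAR cells after 24hr, 37C treatment with compound against 50 nM CITCO; CellTiter-Fluor viability read beforehand.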

[19] = molecular target: Nuclear receptor subfamily 1 group I member 3 (Homo sapiens) (UniProt Q14994); assay: qHTS for Constitutive Androstane Receptor (CAR) Agonist screened against the NCATS CANVASS Library (AID 1347373); details: HepG2-hCAR-CYP2B6 luciferase reporter, ONE-Glo luminescence; series mostly up to 46.1 µM;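 note: every well also contained 1.5 µM PK11195 alongside the test compound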
Procedure, shortened: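 Luciferase read-out (ONE-Glo, 30 min RT) of CYP2B6-2.2kb promoter activity in double-stable HepG2-hCAR cells after 24hr compound exposure with 1.5uM PK11195 present; viability measured first by CellTiter-Fluor.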

[20] = 10-beta competent E. coli microbial cell viability qHTS against the NCATS CANVASS Library (AID 1347376); details: E. coli 10-beta viability, BacTiter-Glo ATP luminescence, overnight; series mostly up to 46.1 µM
Procedure, shortened: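 Luminescence from BacTiter-Glo ATP detection served as the viability read-out; bacteria (0.2 OD) had been incubated overnight at 37C with pin-transferred compounds at 11 concentrations.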

Measured: Potency

Nuclear receptor subfamily 1 group I member 3 (Homo sapiens), sequence (Q14994 whole entry, looked up): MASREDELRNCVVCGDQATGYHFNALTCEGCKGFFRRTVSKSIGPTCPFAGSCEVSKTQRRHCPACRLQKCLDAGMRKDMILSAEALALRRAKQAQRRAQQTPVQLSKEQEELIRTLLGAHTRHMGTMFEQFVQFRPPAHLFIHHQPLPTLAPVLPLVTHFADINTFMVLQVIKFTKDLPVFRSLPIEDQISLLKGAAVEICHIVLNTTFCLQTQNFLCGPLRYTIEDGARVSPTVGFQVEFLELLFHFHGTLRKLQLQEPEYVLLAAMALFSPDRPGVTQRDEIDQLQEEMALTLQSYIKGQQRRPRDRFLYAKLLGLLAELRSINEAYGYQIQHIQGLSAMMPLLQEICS
Luciferin 4-monooxygenase (Photinus pyralis), sequence (P08659 whole entry, looked up): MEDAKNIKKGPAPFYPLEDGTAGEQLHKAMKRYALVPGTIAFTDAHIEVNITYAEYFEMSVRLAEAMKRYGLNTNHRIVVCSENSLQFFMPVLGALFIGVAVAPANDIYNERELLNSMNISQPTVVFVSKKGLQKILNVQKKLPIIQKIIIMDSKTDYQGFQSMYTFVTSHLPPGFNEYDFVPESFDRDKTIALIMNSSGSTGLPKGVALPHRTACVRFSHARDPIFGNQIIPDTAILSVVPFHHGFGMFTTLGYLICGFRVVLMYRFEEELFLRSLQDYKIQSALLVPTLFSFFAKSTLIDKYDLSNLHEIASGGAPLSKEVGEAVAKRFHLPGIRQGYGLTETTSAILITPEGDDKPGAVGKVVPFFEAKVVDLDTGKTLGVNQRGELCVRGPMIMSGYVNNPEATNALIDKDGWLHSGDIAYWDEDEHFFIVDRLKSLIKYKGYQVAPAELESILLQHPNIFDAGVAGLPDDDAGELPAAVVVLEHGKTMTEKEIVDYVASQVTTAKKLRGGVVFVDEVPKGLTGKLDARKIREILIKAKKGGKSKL

C=C1C(=O)O[C@H]2[C@H]1CC/C(C)=C/CC[C@@]1(C)O[C@@H]21
active: [1] 18.8 µM | [2] 2.96 µM | [3] 7.43 µM | [12] 16.6 µM | [13] 8.33 µM | [15] 9.35 µM | [16] 7.39 µM | [17] 16.6 µM
inactive: all other assays above
